# Experimental data reported in PubChem BioAssay (NCATS).
# Several values for one entry are separate records, joined by “and”; a condition that tells them apart may be missing. Equal entries are not always repeated. Records with an inconclusive call do not appear. Entries that show only a call come without a potency. Activity calls are given as the source filed them. Unless noted, calls come from the whole dose curve; as a rule, active = well fitted curve in the direction sought with a large enough effect; inconclusive = small, poorly fitted or top-dose-only effect, or another doubt; inactive = no such curve, though single readings can be large; an effect the other way counts as inactive or inconclusive.
# Tests used:
# [1] = molecular target: Glutaminase kidney isoform, mitochondrial (Homo sapiens) (UniProt O94925); test: qHTS for Inhibitors of Glutaminase (GLS): LOPAC Validation (AID 624146); note: nearly all actives have a fitted effect of over 60% in size; note: potency is the fitted concentration of half-maximal effect
# Chain of Glutaminase kidney isoform, mitochondrial (Homo sapiens) (O94925 whole entry, looked up, canonical isoform): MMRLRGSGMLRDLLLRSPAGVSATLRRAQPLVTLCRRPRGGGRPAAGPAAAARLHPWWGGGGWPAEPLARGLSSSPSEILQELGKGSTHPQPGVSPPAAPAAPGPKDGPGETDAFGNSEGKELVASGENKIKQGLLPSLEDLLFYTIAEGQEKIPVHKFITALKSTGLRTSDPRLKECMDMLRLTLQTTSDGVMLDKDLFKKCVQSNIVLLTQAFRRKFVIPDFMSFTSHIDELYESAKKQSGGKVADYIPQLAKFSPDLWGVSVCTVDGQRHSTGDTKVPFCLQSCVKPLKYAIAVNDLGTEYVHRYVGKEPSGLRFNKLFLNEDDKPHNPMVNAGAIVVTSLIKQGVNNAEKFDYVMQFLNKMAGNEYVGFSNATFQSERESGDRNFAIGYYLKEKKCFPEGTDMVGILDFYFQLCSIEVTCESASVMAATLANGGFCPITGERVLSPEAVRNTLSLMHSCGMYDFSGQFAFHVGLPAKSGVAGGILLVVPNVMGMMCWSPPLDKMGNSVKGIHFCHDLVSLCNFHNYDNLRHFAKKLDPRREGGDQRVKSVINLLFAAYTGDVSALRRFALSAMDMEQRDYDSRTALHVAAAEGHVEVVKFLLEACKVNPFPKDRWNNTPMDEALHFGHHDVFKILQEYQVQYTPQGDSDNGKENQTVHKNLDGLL
# Method in brief: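 hKGA; 45 mM KH2PO4 pH 8.2 + 0.02% Tween-20; cpd via pin tool; 1 mM Gln soln; GluOx/HRP/Amplex Red; RT 30 min; fluor. t0 & final.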
# [2] = qHTS of Trypanosoma Brucei Inhibitors: LOPAC Validation (AID 624147)
# Method in brief: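 Screened from lowest to highest concentration, compounds were pinned into TbPYK/substrate mixtures, and ADP (130 uM final) was added. Plates sat at room temperature for 45 min prior to Kinase-Glo Plus detection by luminescence.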
# [3] = molecular target: Glucagon-like peptide 1 receptor (Homo sapiens) (UniProt P43220); test: qHTS of GLP-1 Receptor Agonists: LOPAC Validation (AID 624148);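 note: higher luminescence signal means agonism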
# Chain of Glucagon-like peptide 1 receptor (Homo sapiens) (P43220 whole entry, looked up): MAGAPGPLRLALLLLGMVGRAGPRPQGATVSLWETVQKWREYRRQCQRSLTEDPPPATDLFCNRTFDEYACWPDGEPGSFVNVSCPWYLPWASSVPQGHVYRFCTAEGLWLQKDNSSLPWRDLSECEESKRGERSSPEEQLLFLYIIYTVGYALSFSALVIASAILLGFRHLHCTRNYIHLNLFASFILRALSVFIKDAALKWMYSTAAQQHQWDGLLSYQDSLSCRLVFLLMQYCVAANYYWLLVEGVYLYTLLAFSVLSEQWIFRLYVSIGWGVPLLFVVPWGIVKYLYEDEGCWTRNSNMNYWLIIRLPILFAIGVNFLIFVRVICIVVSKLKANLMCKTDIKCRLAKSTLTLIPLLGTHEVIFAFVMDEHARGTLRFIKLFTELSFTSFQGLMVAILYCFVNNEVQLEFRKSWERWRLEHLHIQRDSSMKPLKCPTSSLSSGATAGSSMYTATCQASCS
# Method in brief: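 HEK293 cells stably co-expressing a cAMP-responsive luciferase reporter and a hypersensitive GLP-1R were plated 12 h at 37 °C and exposed to compounds for 4-6 hr at 37 °C, 5% CO2. Luminescence was read 12 min after adding detection reagent.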
# [4] = qHTS of Nrf2 Activators: LOPAC Validation (AID 624149)
# Method in brief: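 ARE reporter activation measured in AREc32 firefly luciferase cells after 24 hr compound exposure; Steady-Glo luminescence.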
# [5] = HTS Assay for Allosteric Antagonists of the Human D2 Dopamine Receptor: Hit Validation in HTRF (AID 624455); note: potency is the fitted concentration of half-maximal effect;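 note: stable D1 dopamine receptor cell line scored for blocking the D1 response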
# Method in brief: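 Signal from an HTRF read-out in D1-expressing stable cells gave hit activity as inhibition of the D1 response.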
# [6] = qHTS Assay for Identification of Small Molecule Agonists for NFkB Signaling Pathway. (AID 624478);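 note: compounds tested together with TNF alpha at its EC50 of 10 pM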
# Method in brief: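 Cells carrying an NFkB response element-driven beta-lactamase gene are co-treated with compound and 10 pM TNF alpha for 5 h, and reporter activity is then read as 460 and 530 nm fluorescence.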
# [7] = qHTS Assay for Identification of Small Molecule Antagonists for NFkB Signaling Pathway. (AID 624479; calls by dose curve;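 note: pathway stimulated with TNF alpha; potency is the fitted concentration of half-maximal effect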)
# [8] = Cell Proliferation Assay against the TMD8 Cell Line (AID 651645); conditions: TMD8 DLBCL cell line proliferation/viability; at 46.1 µM (top of the series) unless noted;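 note: cells exposed to compound for 48 h before reading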
# Method in brief: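 TMD8 cells, 500/well in RPMI with 5% FBS, dosed immediately and grown 48 h at 37 C, 5% CO2. CellTiter-Glo luminescence normalised to DMSO 100% and 9.2 uM bortezomib (final) 0%.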
# [9] = Cell Proliferation Assay against the HBL1 Cell Line (AID 651646); conditions: HBL1 DLBCL cells; at 46.1 µM (top of the series) unless noted;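 note: cells exposed to compound for 48 h before reading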
# Method in brief: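 500 log-phase HBL1 cells per well in phenol red-free RPMI with 5% FBS were treated with compounds for 48 h at 37 °C, 5% CO2. Viability was read by CellTiter-Glo luminescence, normalized to DMSO (100%) and 9.2 uM bortezomib final (0%).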
# [10] = Cell Proliferation Assay against the TMD8 Cell Line (Caspase readout at 16 hrs) (AID 651712); note: potency is the fitted concentration of half-maximal effect
# Method in brief: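 TMD8 cells (500/well) in phenol-red-free RPMI with glutamine, 5% FBS, were exposed to compounds for 16 h at 37 °C. Caspase 3/7 activation was read by Caspase-Glo luminescence; percent activity normalised to DMSO (0%) and 9.2 uM bortezomib final (100%).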
# [11] = Cell Proliferation Assay against the TMD8 Cell Line (Caspase readout at 8 hrs) (AID 651713)
# Method in brief: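 Percent activity derived from Caspase-Glo signal, DMSO set to 0% and bortezomib (9.2 uM final) to 100%. TMD8 cells were exposed to compound for 8 h in RPMI with 5% FBS.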
# [12] = Cytotoxicity counterscreen for NFkB agonists and antagonists (AID 624476);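 note: cells exposed to compound for 48 hours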; note: potency is the fitted concentration of half-maximal effect
# [13] = qHTS assay for small molecule agonists of the antioxidant response element (ARE) signaling pathway (AID 651741; active = well fitted activation curve with a large enough effect in the signal ratio; the % refers to the signal ratio)
# Method in brief: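 ARE-bla HepG2 cells (beta-lactamase reporter under ARE control) were plated at 2,000 cells/well, preincubated 5 h at 37 C/5% CO2, then treated with DMSO-dissolved compounds for 16 h at 37 C; LiveBLAzer B/G FRET substrate added, fluorescence read after 2 h at room temperature.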
# [14] = qHTS assay for small molecule activators of the p53 signaling pathway (AID 651743; active = well fitted activation curve with a large enough effect in the signal ratio, not every such curve was filed as active; the % refers to the signal ratio); conditions: HCT-116 p53RE-bla, beta-lactamase FRET ratio, 16 h; activation: stronger effect = higher value
# Method in brief: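 p53RE-bla HCT-116 cells with a stably integrated beta-lactamase reporter under p53 response elements were plated, rested 5 hours at 37 C/5% CO2, then exposed to compounds in DMSO for 16 hours at 37 C. LiveBLAzer B/G FRET substrate was read after 2 hours at room temperature.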
# [15] = qHTS assay for small molecule disruptors of the mitochondrial membrane potential - 1 hr assay (AID 651754; calls by dose curve; note: nearly all actives have a fitted effect of over 35% in size)
# Method in brief: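 Steps: seed HepG2 cells and let attach overnight; pin-transfer compound or vehicle; incubate 1 hr at 37C; add Mito-MPS dye for 30 min; read two-channel fluorescence for monomer and aggregate forms.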
smiles,measurement,setting,value
C[N+]1(C)C2CCC1CC(OC(=O)C(CO)c1ccccc1)C2 (stereo unspecified),Potency,[1],inactive
same,outcome,[2],inactive
same,outcome,[3],inactive
same,outcome,[4],inactive
same,Potency,[5],inactive
C/C=C(/C)C(=O)O[C@H]1C(C)=C2[C@H]([C@@H]1OC(=O)CCCCCCC)[C@@](C)(OC(C)=O)C[C@H](OC(=O)CCC)[C@@]1(O)[C@H]2OC(=O)[C@@]1(C)O,Potency,[1],inactive
same,outcome,[2],inactive
same,outcome,[3],inactive
same,outcome,[4],inactive
same,Potency,[5],inactive
O=C(N[C@H]1CN2CCC1CC2)c1ccc(Cl)cc1,Potency,[1],inactive
same,outcome,[2],inactive
same,outcome,[3],inactive
same,outcome,[4],inactive
same,Potency,[5],inactive
COc1cc(C(O)CN)ccc1O (stereo unspecified),Potency,[1],2.24 µM (active)
same,outcome,[2],inactive
same,outcome,[3],inactive
same,outcome,[4],inactive
same,Potency,[5],inactive
NCCc1c[nH]c2ccc(O)cc12,Potency,[1],inactive
same,outcome,[2],inactive
same,outcome,[3],inactive
same,outcome,[4],inactive
same,Potency,[5],inactive
Cc1c(C(=O)c2cccc3ccccc23)c2cccc3c2n1[C@H](CN1CCOCC1)CO3,outcome,[2],inactive
same,outcome,[3],inactive
same,outcome,[4],inactive
same,Potency,[5],inactive
O=C(Cc1ccc(Cl)c(Cl)c1)N1CCCCC1CN1CCCC1 (stereo unspecified),Potency,[1],inactive
same,outcome,[2],inactive
same,outcome,[3],inactive
same,outcome,[4],inactive
same,Potency,[5],inactive
Cc1nccc2c1[nH]c1ccccc12,Potency,[1],inactive
same,outcome,[2],inactive
same,outcome,[3],inactive
same,outcome,[4],inactive
same,Potency,[5],inactive
CC[C@@]1(O)C(=O)OCc2c1cc1n(c2=O)Cc2cc3ccccc3nc2-1,Potency,[1],inactive
same,outcome,[2],inactive
same,outcome,[3],inactive
same,outcome,[4],inactive
same,Potency,[5],inactive
c1ccc(CCCN2CCN(CCOC(c3ccccc3)c3ccccc3)CC2)cc1,Potency,[1],inactive
same,outcome,[2],inactive
same,outcome,[3],inactive
same,outcome,[4],inactive
same,Potency,[5],inactive
CCCN1CCO[C@@H]2c3cc(O)ccc3OC[C@H]21,Potency,[1],4.47 µM (active) and 1.41 µM (active)
same,outcome,[2],inactive
same,outcome,[3],inactive
same,outcome,[4],inactive
same,Potency,[5],inactive
C[C@@H](N)Cc1cnc[nH]1,Potency,[1],inactive
same,outcome,[2],inactive
same,outcome,[3],inactive
same,outcome,[4],inactive
same,Potency,[5],inactive
CC(=O)NCCc1c[nH]c2ccccc12,Potency,[1],inactive
same,outcome,[2],inactive
same,outcome,[3],inactive
same,outcome,[4],inactive
same,Potency,[5],inactive
CC[C@@H](C(N)=O)N1CCCC1=O,Potency,[1],inactive
same,outcome,[2],inactive
same,outcome,[3],inactive
same,outcome,[4],inactive
same,Potency,[5],inactive
C=CCON=C(C[C@H]1O[C@@H]2O[C@]3(C)CC[C@@H]4[C@H](C)CC[C@@H]([C@H]1C)[C@@]24OO3)[C@H]1O[C@@H]2O[C@]3(C)CC[C@H]4[C@H](C)CC[C@@H]([C@@H]1C)[C@@]24OO3,outcome,[6],inactive
same,Potency,[7],16.8 µM (active)
same,viability (% of control),[8],10.2%
same,"viability, percent of control",[9],30.4%
same,Potency,[10],0.0833 µM (active)
same,Potency,[11],inactive
Cc1cnc(Nc2ccc(F)cc2Cl)nc1-c1c[nH]c(C(=O)N[C@H](CO)c2cccc(Cl)c2)c1,Potency,[12],26.4 µM (active)
same,Potency,[7],16.8 µM (active)
Cc1nc(-c2ccc(-c3ccc(C(=O)N4CCc5cc6c(cc54)C4(CCN(C)CC4)CO6)cc3)c(C)c2)no1,Potency,[12],inactive
same,outcome,[6],inactive
same,viability (% of control),[8],2.26%
same,"viability, percent of control",[9],1.18%
Nc1nc(-c2nn(Cc3ccccc3F)c3ncccc23)nc(N)c1N1CCOCC1,viability (% of control),[8],91.5%
same,"viability, percent of control",[9],114%
O=C(Nc1cc(C(F)(F)F)cc(C(F)(F)F)c1)c1cc(Cl)ccc1O,Potency,[7],14.9 µM (active)
NC1CCc2cc(O)c(O)cc2C1 (stereo unspecified),outcome,[3],inactive
same,outcome,[4],inactive
same,Potency,[5],0.0164 µM (active)
O=S(=O)(O)C(F)(F)C(F)(F)C(F)(F)C(F)(F)C(F)(F)C(F)(F)C(F)(F)C(F)(F)F,Potency,[13],inactive
same,activation,[14],-2.58% (inactive) and 0.715% (inactive)
Nc1ccc(Sc2ccc(N)cc2)cc1,Potency,[15],inactive
O=C(O)CCCOc1ccc(Cl)cc1Cl,activation,[14],3.34% (inactive)
